Measurements taken from PubChem BioAssay.
Several values for one entry are separate records, joined by “and”; a condition that tells them apart may be missing. Equal values may be shown once. A structure can be active in one record and inactive in another. Activity calls are given as the source filed them.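 How the source made its calls, unless noted: active means thallium flux through the channel raised or lowered by more than 3 SD from vehicle-only wells, actives on both sides; inactive means the rest.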

Key:
[1] = tested on: Hepatitis C virus NS3 helicase; experiment: blockers of NS3h binding to DNA – biochemical, fluorescence polarization, NIH Clinical Collection, primary screen (AID 743270; call rule not given here); details: NS3 helicase binding to Cy5-dT15 DNA, stronger effect = higher value, concentration not given here
[2] = target: Single-stranded DNA-binding protein (Escherichia coli (strain K12)) (UniProt P0AGE0); experiment: SSB-ssDNA binding inhibitors – biochemical, fluorescence polarization, NIH Clinical Collection, counter-screen for HCV NS3 helicase inhibitor project (AID 743271; in the data active means inhibition above about 28%); details: E. coli SSB-DNA binding, stronger effect = higher value, concentration not given here
[3] = compounds distorting NS3 helicase fluorescence signal – biochemical, NIH Clinical Collection, artefact control for HCV NS3 helicase inhibitor project (AID 743272; call rule not given here;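 further: HCV NS3 helicase with a Cy5 labelled single stranded DNA probe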); details: fluorescence interference counterscreen, HCV NS3 helicase assay; stronger effect = lower value
[4] = Wnt pathway potentiators raising nuclear beta-catenin – imaging, WNT3A-conditioned medium, mouse C2C12, NPC library, primary screen (AID 1117326; in the data active means nuclear beta-catenin stimulation mostly above about 4.2%, no sharp cut-off; inactive means mostly below about 10%); details: stronger effect = higher value
[5] = stimulators of insulin release from INS-1E, primary screen, cell-based, 5 mM glucose, NPC library (AID 1117329;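 active means compound raises insulin release from rat beta cells at 5 mM glucose, no numeric limit stated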); details: rat INS-1E insulin secretion, at 10 µM, stronger effect = higher value
[6] = growth inhibition of GSK3B-pretreated HCT116 cells – cell-based, CellTiter-Glo, 0.2 to 20 µM (AID 1117336;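 active means compounds lowering colon cancer cell viability after pretreatment blocking the GSK3B kinase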); details: HCT116 viability after GSK3B inhibitor, at 20 µM, stronger effect = higher value
[7] = inhibition of endothelial tube formation, primary screen, imaging, VEGF stimulated, CD31 staining, tube area, NPC library (AID 1117340;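 active means compound that reduces growth-factor-driven endothelial tube area in a mixed cell culture, no cutoff stated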); details: VEGF-stimulated ADSC/ECFC co-culture, at 10 µM, stronger effect = higher value
[8] = GLP1 release stimulators, primary, NCI-H716, NPC library (AID 1117341;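 active means compound raises GLP1 secretion from the human gut endocrine cells, with no numeric limit stated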); details: NCI-H716 cells, at 10 µM, stronger effect = higher value
[9] = HCT116 colon cancer cell growth inhibition, primary screen, CellTiter-Glo luminescence, NPC library (AID 1117342;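 active means compounds that lower survival of HCT116 colon cancer cells in the luminescence readout, no numeric limit stated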); details: at 20 µM (top of the series)
[10] = reduced SW480 viability measured with CellTiter-Glo, NPC library, primary (AID 1117343;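 active means compounds that lower viability of the colon cancer cells in the luminescence readout, with no numeric limit stated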); details: CellTiter-Glo luminescence; at 20 µM (top of the series)
[11] = NPC library primary testing for decreased DLD-1 cell viability via CellTiter-Glo (AID 1117346;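 active means compounds that lower survival of DLD-1 colon cancer cells in the luminescence readout, no cutoff given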); details: DLD-1 viability, CellTiter-Glo luminescence; at 20 µM (top of the series)
[12] = target: 6-phosphogluconate dehydrogenase, decarboxylating (Homo sapiens) (UniProt P52209); experiment: inhibition of human phosphogluconate dehydrogenase – biochemical, recombinant enzyme, NADPH absorbance, primary screen (AID 1159550;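 active means at least 20% inhibition of 6-phosphogluconate dehydrogenase activity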); details: recombinant 6PGD, NADPH absorbance 341 nm; at 10 µM; stronger effect = higher value
Chain of 6-phosphogluconate dehydrogenase, decarboxylating (Homo sapiens) (P52209 whole entry, looked up): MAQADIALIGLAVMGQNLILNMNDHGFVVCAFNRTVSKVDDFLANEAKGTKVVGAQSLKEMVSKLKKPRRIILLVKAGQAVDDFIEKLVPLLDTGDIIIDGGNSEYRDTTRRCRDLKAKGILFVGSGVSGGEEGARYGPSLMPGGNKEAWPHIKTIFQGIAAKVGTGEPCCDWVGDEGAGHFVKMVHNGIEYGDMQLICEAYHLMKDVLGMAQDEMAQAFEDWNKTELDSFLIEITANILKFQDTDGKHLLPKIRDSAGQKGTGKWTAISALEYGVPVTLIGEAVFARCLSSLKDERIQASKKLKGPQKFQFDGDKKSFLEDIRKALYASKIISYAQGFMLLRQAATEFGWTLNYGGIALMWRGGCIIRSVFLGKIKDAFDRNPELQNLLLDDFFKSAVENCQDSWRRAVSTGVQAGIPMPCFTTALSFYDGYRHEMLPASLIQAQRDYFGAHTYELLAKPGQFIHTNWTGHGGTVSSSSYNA

[13] = EMT-state selective cytotoxicity in co-culture – imaging, PC-3E GFP, TEM4-18 mCherry, primary screen (AID 1345086;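 active means compounds killing one labelled cell type while sparing the other, by normalised counts and ratio limits, not self-fluorescent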;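 on all read-outs here: cells exposed to compound for 72 h before imaging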;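 on red/green cell ratio (normalised): normalised mesenchymal count divided by normalised epithelial count so high means epithelial killing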); details: PC-3E GFP / TEM4-18 mCherry co-culture, imaging cell counts, at 1 µM; for red/green cell ratio (normalised): actives lie on both sides, counts scaled to control wells, 1 = unselective
[14] = viability loss with induced miR-34 in A549 – imaging, A549 dox-inducible miR-34, nuclei and caspase counts, primary screen (AID 1347080;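 active means compounds whose cell count with miR-34 switched on is under 0.7 times the count with it off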); details: A549 miR-34 inducible, Hoechst nuclei count, 48 h
[15] = MELAS cybrid and Rieske KO viability enhancers – cell-based, MELAS cybrids, Rieske KO mouse fibroblasts, CellTiter-Glo, primary screen (AID 1508586;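 active means mean z-score across replicates of 1.96 or higher in either the MELAS or the Rieske mutant cell line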;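 further: z relative to plate mean and SD of compound and empty wells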); details: low glucose
[16] = target: NAD(+) hydrolase SARM1 (Homo sapiens) (UniProt Q6SZW1); experiment: blocking NAD cleavage by SARM1 SAM-TIR – cell lysate, NAD-Glo luminescence (AID 1508614;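 active means compound whose remaining NAD level is above about 45 nM, limit read from the data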); details: SAM-TIR HEK293T lysate NADase, at 1 µM, stronger effect = higher value
Chain of NAD(+) hydrolase SARM1 (Homo sapiens) (Q6SZW1 whole entry, looked up, the tested form may be a part): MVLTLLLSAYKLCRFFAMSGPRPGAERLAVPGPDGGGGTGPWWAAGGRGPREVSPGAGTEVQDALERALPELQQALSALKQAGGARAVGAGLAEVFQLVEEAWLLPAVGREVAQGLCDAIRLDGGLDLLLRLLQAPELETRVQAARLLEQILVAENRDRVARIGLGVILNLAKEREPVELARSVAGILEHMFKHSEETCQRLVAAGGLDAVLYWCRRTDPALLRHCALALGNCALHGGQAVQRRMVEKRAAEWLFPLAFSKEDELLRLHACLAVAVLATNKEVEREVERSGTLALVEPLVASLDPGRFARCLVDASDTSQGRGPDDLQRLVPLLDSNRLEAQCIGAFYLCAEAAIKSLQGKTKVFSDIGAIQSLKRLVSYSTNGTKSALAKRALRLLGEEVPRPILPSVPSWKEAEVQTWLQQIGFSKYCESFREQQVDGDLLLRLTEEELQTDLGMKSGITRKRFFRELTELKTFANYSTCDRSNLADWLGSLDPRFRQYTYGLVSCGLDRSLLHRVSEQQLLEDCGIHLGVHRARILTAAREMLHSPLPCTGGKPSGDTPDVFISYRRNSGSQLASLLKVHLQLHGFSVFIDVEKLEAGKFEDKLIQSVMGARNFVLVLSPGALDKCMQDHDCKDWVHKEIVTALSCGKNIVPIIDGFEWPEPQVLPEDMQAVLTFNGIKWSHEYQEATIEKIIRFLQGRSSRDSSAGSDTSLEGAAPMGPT

[17] = target: Mitogen-activated protein kinase 7 (Homo sapiens) (UniProt Q13164); experiment: Gal4-ERK5 driven luciferase induction – cell-based, HTS, primary screen (AID 1508626;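 active means luciferase signal above three times the same-plate solvent-only control wells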;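 further: luciferase driven by Gal4-ERK5 fusion binding five Gal4 sites before minimal TATA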); details: HeLa Gal4-ERK5 transactivation, 18 h, at 5 µM, stronger effect = higher value
Chain of Mitogen-activated protein kinase 7 (Homo sapiens) (Q13164 whole entry, looked up, the tested form may be a part): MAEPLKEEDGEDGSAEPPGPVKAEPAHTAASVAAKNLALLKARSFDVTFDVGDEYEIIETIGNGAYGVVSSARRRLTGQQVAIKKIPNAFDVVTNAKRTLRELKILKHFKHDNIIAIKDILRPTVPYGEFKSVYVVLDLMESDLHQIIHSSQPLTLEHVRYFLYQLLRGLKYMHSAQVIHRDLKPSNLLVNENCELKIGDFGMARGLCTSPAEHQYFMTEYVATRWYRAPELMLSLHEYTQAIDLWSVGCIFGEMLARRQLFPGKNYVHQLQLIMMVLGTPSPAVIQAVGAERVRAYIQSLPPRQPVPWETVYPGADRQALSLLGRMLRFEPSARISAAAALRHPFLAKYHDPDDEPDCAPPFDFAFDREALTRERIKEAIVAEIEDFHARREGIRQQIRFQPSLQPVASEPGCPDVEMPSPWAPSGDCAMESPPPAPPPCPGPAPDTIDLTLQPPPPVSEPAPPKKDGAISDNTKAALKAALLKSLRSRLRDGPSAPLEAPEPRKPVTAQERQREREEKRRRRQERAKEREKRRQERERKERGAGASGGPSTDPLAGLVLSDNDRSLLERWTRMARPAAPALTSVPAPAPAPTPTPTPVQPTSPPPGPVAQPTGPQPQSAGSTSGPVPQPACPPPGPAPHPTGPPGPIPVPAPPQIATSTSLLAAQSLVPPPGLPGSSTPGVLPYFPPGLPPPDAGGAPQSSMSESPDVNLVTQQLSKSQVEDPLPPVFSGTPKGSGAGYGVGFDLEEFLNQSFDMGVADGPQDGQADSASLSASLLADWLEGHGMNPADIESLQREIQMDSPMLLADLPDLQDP

[18] = tested on: F380Y; experiment: BK channel mutant inhibitors and activators – cell-based, U2OS BacMam, thallium flux, beta subunits, selectivity assay, profiling panel (AID 1259406); details: U2OS BacMam BK variants, at 30 µM;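 further: initial slope of Thallos dye fluorescence rise after thallium is added; log ratio against the mean of 0.3% DMSO vehicle wells on the same plate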
[19] = tested on: F380Y/beta2Delta; experiment: as above; details: U2OS BacMam BK variants, at 30 µM
[20] = target: Calcium-activated potassium channel subunit alpha-1 (Homo sapiens) + Leucine-rich repeat-containing protein 26 (Homo sapiens) (UniProt Q12791+Q2I0M4); experiment: as above; details: U2OS BacMam BK variants, F380Y/Slo1WT/gamma1, at 30 µM
Chain of Calcium-activated potassium channel subunit alpha-1 (Homo sapiens) + Leucine-rich repeat-containing protein 26 (Homo sapiens) (Q2I0M4 whole entry, looked up, one chain of several): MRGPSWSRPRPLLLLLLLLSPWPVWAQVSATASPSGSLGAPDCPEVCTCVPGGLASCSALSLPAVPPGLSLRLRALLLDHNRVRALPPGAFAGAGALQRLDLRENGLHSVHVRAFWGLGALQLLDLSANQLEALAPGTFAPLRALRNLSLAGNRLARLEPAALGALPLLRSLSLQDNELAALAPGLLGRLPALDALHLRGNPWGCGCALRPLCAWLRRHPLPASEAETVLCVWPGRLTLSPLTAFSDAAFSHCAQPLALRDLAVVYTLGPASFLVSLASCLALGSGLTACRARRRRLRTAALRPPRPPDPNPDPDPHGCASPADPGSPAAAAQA

[21] = measured here: epithelial PC-3E GFP cell survival
[22] = measured here: mesenchymal TEM4-18 mCherry cell survival
[23] = stronger effect = lower value, cell number ratio, induced over uninduced
[24] = measured here: relative caspase fold change +Dox/-Dox
[25] = measured here: total cells with miR-34 induction, stronger effect = lower value
[26] = measured here: total cells without miR-34 induction
[27] = MELAS cybrid survival, CellTiter-Glo 48 h, stronger effect = higher value
[28] = Rieske KO mouse fibroblast survival, CellTiter-Glo 72 h

CN(C)CCOC(c1ccc(Cl)cc1)c1ccccn1 (stereo not drawn)
1.31 and 1.4 and 2.86: fold change [14, 24]
-1.05: z-score [15, 28]
1.14: normalised cell number [13, 21]
0.3%: nuclear beta-catenin stimulation ([4]; stimulation, at 2 µM)
inactive: inhibition [1] -5% | inhibition [2] -3.53% | fluorescence ratio [3] 1.03 | nuclear beta-catenin stimulation ([4]; at 10 µM) 0.9% | viability decrease [6] 8.6% | tube area decrease [7] 1.1% | GLP1 secretion stimulation [8] 6.8% | inhibition of viability [9] 2.7% | viability decrease (inhibition) [10] 6% | viability decrease (inhibition) [11] -7% | inhibition [12] 8.32% | red/green cell ratio (normalised) [13] 1.11 | fold change [14, 23] 0.98 and 0.859 and 0.928 | z-score [15, 27] 0.0234 | remaining NAD [16] 10 nM | luciferase signal [17] 88 AU | log fold change Tl+ flux [18] 0.0898 | log fold change Tl+ flux [19] 0.0734 | log fold change Tl+ flux [20] 0.0613
active: insulin secretion stimulation [5] 46.5%
9460 and 9580 and 12300: cell count [14, 26]
9280 and 8230 and 11400: cell count [14, 25]
1.26: normalised cell number [13, 22]

COc1ccc(OC)c(C(O)CNC(=O)CN)c1 (stereo not drawn)
4.9%: nuclear beta-catenin stimulation ([4]; stimulation, at 2 µM)
9350 and 8590 and 11100: cell count [14, 25]
-0.177: z-score [15, 28]
1.2: normalised cell number [13, 22]
2.18 and 0.75 and 3.91: fold change [14, 24]
10100 and 9420 and 12900: cell count [14, 26]
1.01: normalised cell number [13, 21]
inactive: inhibition [1] -2.27% | inhibition [2] -2.76% | fluorescence ratio [3] 1.02 | nuclear beta-catenin stimulation ([4]; at 10 µM) 3.8% | insulin secretion stimulation [5] 2.7% | viability decrease [6] 17.9% | tube area decrease [7] -15.2% | GLP1 secretion stimulation [8] 0.7% | inhibition of viability [9] -0.9% | viability decrease (inhibition) [10] -26.4% | viability decrease (inhibition) [11] 0.7% | inhibition [12] -19.4% | red/green cell ratio (normalised) [13] 1.18 | fold change [14, 23] 0.924 and 0.912 and 0.855 | z-score [15, 27] 0.0363 | remaining NAD [16] 10 nM | luciferase signal [17] 124 AU | log fold change Tl+ flux [18] -0.028 | log fold change Tl+ flux [19] -0.0267 | log fold change Tl+ flux [20] 0.0303

Cc1cn([C@H]2C[C@H](N=[N+]=[N-])[C@@H](CO)O2)c(=O)[nH]c1=O
1.09: normalised cell number [13, 22]
inactive: inhibition [1] -3.18% | inhibition [2] -2.76% | fluorescence ratio [3] 1.04 | nuclear beta-catenin stimulation ([4]; at 10 µM) 1.2% | insulin secretion stimulation [5] -1.7% | viability decrease [6] 4.9% | tube area decrease [7] 18.1% | GLP1 secretion stimulation [8] -0.1% | inhibition of viability [9] 2.4% | viability decrease (inhibition) [10] -5.4% | viability decrease (inhibition) [11] -4.95% | inhibition [12] 13.6% | red/green cell ratio (normalised) [13] 1.03 | z-score [15, 27] 1.37 and 1.42 | remaining NAD [16] 10 nM | luciferase signal [17] 44 AU | log fold change Tl+ flux [18] -0.00123 | log fold change Tl+ flux [19] 0.00186 | log fold change Tl+ flux [20] 0.0181
1.3%: nuclear beta-catenin stimulation ([4]; stimulation, at 2 µM)
1.06: normalised cell number [13, 21]
0.0413 and -0.28: z-score [15, 28]

C/C=C/C(=O)N(CC)c1ccccc1C
0.97: normalised cell number [13, 22]
10100 and 13300 and 9700: cell count [14, 26]
0.9%: nuclear beta-catenin stimulation ([4]; stimulation, at 2 µM)
-1.25 and -1.17: z-score [15, 28]
0.88: normalised cell number [13, 21]
1.68 and 2.74 and 1.41: fold change [14, 24]
8830 and 11400 and 8670: cell count [14, 25]
inactive: inhibition [1] -2.77% | inhibition [2] -2.41% | fluorescence ratio [3] 1.02 | nuclear beta-catenin stimulation ([4]; at 10 µM) 1.7% | insulin secretion stimulation [5] -0.4% | viability decrease [6] -18.4% | tube area decrease [7] 12.7% | GLP1 secretion stimulation [8] -3.7% | inhibition of viability [9] -11.3% | viability decrease (inhibition) [10] 19.5% | viability decrease (inhibition) [11] -26.5% | inhibition [12] -11.5% | red/green cell ratio (normalised) [13] 1.1 | fold change [14, 23] 0.871 and 0.856 and 0.894 | z-score [15, 27] -0.397 and -0.423 | remaining NAD [16] 10 nM | luciferase signal [17] 64 AU | log fold change Tl+ flux [18] 0.0255 | log fold change Tl+ flux [19] -0.0171 | log fold change Tl+ flux [20] 0.0385

COC(=O)Nc1nc2ccc(C(=O)c3ccccc3)cc2[nH]1
0.29: normalised cell number [13, 22]
inactive: inhibition [1] -15.9% | inhibition [2] -8.87% | fluorescence ratio [3] 0.98 | insulin secretion stimulation [5] -0.3% | viability decrease [6] 10.7% | GLP1 secretion stimulation [8] 2.2% | inhibition [12] 0.811% | red/green cell ratio (normalised) [13] 1.27 | z-score [15, 27] 0.18 and -0.728 and -2.21 | remaining NAD [16] 10 nM | luciferase signal [17] 28 AU | log fold change Tl+ flux [18] -0.0365 | log fold change Tl+ flux [19] -0.00923 | log fold change Tl+ flux [20] 0.00509
0.23: normalised cell number [13, 21]
42.2%: nuclear beta-catenin stimulation ([4]; stimulation, at 2 µM)
0.0815 and 0.438 and 0.923: z-score [15, 28]
active: nuclear beta-catenin stimulation ([4]; at 10 µM) 78.6% | tube area decrease [7] 102% | inhibition of viability [9] 56.4% | viability decrease (inhibition) [10] 27.7% | viability decrease (inhibition) [11] 51.5%

Cn1cnc([N+](=O)[O-])c1Sc1ncnc2nc[nH]c12
active: viability decrease [6] 42% | inhibition of viability [9] 99.5% | viability decrease (inhibition) [10] 77.3% | viability decrease (inhibition) [11] 35.5% | luciferase signal [17] 408 AU
0.8 and 0.138: z-score [15, 28]
0.7%: nuclear beta-catenin stimulation ([4]; stimulation, at 2 µM)
1.11: normalised cell number [13, 22]
0.345 (inactive) and 1.98 (active): z-score [15, 27]
1.13: normalised cell number [13, 21]
inactive: inhibition [1] -3.18% | inhibition [2] -2.76% | fluorescence ratio [3] 0.99 | nuclear beta-catenin stimulation ([4]; at 10 µM) 1.2% | insulin secretion stimulation [5] 0.2% | tube area decrease [7] 29.1% | GLP1 secretion stimulation [8] 4.1% | inhibition [12] 2.32% | red/green cell ratio (normalised) [13] 0.98 | remaining NAD [16] 10 nM | log fold change Tl+ flux [18] -0.0816 | log fold change Tl+ flux [19] -0.0522 | log fold change Tl+ flux [20] -4.3e-05

Clc1ccc2c(c1)C(N1CCNCC1)=Nc1ccccc1O2
0.27: normalised cell number [13, 22]
active: inhibition of viability [9] 57.3% | viability decrease (inhibition) [10] 90% | log fold change Tl+ flux [18] 0.111 | log fold change Tl+ flux [19] 0.148
0.449 and -0.479: z-score [15, 28]
inactive: inhibition [1] -4.09% | inhibition [2] -1.24% | fluorescence ratio [3] 0.96 | nuclear beta-catenin stimulation ([4]; at 10 µM) 0.3% | insulin secretion stimulation [5] 16.5% | viability decrease [6] 46.2% | tube area decrease [7] -3.9% | GLP1 secretion stimulation [8] 15.3% | viability decrease (inhibition) [11] 19.2% | inhibition [12] -21.3% | red/green cell ratio (normalised) [13] 1.17 | z-score [15, 27] -0.224 and 0.465 | remaining NAD [16] 10 nM | luciferase signal [17] 32 AU | log fold change Tl+ flux [20] -0.0105
0.23: normalised cell number [13, 21]
-0.6%: nuclear beta-catenin stimulation ([4]; stimulation, at 2 µM)
